According to PubChem BioAssay (NCI):
This is part of a sample that, as a whole, favours compounds with a hit. Of some 83,000 tested, about 20% had one in any assay.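 96-well plates, one dose, 48 hours. Percent growth reported; active if below 10.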 Values without a mark were called inactive. Calls of active or inactive are those of the source.

Key:
Assay in all cases: NCI-60 one-dose screen, 48 h (100 = growth as untreated, 0 = no growth, -100 = all killed)
Conditions in all cases: 10 µM unless noted
T-47D breast = test system: T-47D breast
BT-549 breast = test system: BT-549 breast
MDA-MB-435 melanoma = test system: MDA-MB-435 melanoma
SW-620 colon = test system: SW-620 colon
MCF7 breast = test system: MCF7 breast
HCT-116 colon = test system: HCT-116 colon
HCC-2998 colon = test system: HCC-2998 colon
KM12 colon = test system: KM12 colon

With `Cc1cn(-c2cc(C(=O)Nc3cccc(C#Cc4cccc5[nH]nc(N)c45)c3)cc(C(F)(F)F)c2)cn1` the growth (T-47D breast) was 54.2%, the growth (BT-549 breast) was 43.2% and the growth (MDA-MB-435 melanoma) was 41.7%. The growth (SW-620 colon) was 43.1%, the growth (MCF7 breast) was 64.8% and the growth (HCT-116 colon) was 23.3%. The growth (HCC-2998 colon) was 62.8% and the growth (KM12 colon) was 64.6%.
For `O=C1Nc2cc(-c3ccncc3)ccc2/C1=C/c1ccc[nH]1`, the growth (T-47D breast) was -20.9% (active), the growth (BT-549 breast) was 24.4% and the growth (MDA-MB-435 melanoma) was 100%. It also gave a growth (SW-620 colon) of 105%, a growth (MCF7 breast) of 21% and a growth (HCT-116 colon) of 57.2%. The growth (HCC-2998 colon) was 72.2% and the growth (KM12 colon) was 33.1%.
For `COc1cc2nc(-c3ccc(C(F)(F)F)cc3)cc(OCCCN3CCCCC3)c2cc1OC`, the growth (T-47D breast) was 35.3%, the growth (BT-549 breast) was 39.3% and the growth (MDA-MB-435 melanoma) was -6.42% (active). It also gave a growth (SW-620 colon) of 30.4%, a growth (MCF7 breast) of 36.2% and a growth (HCT-116 colon) of 25.5%. The growth (HCC-2998 colon) was 56% and the growth (KM12 colon) was 36.6%.
Work on `O=C(CN1CCOCC1)Nc1ccc2ncnc(Nc3ccc(Oc4cccc(C(F)(F)F)c4)c(Cl)c3)c2c1` yielded a growth (T-47D breast) of 19.5%, a growth (BT-549 breast) of 70.1% and a growth (MDA-MB-435 melanoma) of 65.5%. It also gave a growth (SW-620 colon) of 82.2%, a growth (MCF7 breast) of 34.2% and a growth (HCT-116 colon) of 45.1%. It also gave a growth (HCC-2998 colon) of 87.1% and a growth (KM12 colon) of 74.2%.
Work on `O=C(N/N=C/c1cccc(O)c1)c1ccccc1Nc1cccc(C(F)(F)F)c1` yielded a growth (T-47D breast) of 52%, a growth (BT-549 breast) of 67.3% and a growth (MDA-MB-435 melanoma) of 88.8%. The growth (SW-620 colon) was 95.1%, the growth (MCF7 breast) was 73.4% and the growth (HCT-116 colon) was 83.4%. The growth (HCC-2998 colon) was 82.7% and the growth (KM12 colon) was 81.5%.
For `N#CC1=C(N)Oc2c(ccc3ccccc23)C1c1ccc([N+](=O)[O-])cc1` (configuration not stated), the growth (T-47D breast) was 74.6%, the growth (BT-549 breast) was 83.1% and the growth (MDA-MB-435 melanoma) was 6.07% (active). It also gave a growth (SW-620 colon) of 55.5%, a growth (MCF7 breast) of 51.8% and a growth (HCT-116 colon) of 68.8%. For the same compound, the growth (HCC-2998 colon) was 85.9% and the growth (KM12 colon) was 50.4%.
For `COC(=O)N[C@H]1CCc2cc(OC)c(OC)c(OC)c2-c2ccc(SC)c(=O)cc21`, the growth (T-47D breast) was 50.2%, the growth (BT-549 breast) was -4.09% (active) and the growth (MDA-MB-435 melanoma) was -29.5% (active). The growth (SW-620 colon) was 16.9%, the growth (MCF7 breast) was 14.7% and the growth (HCT-116 colon) was 5.32% (active). For the same compound, the growth (HCC-2998 colon) was 6.51% (active) and the growth (KM12 colon) was 1.21% (active).
With `COc1ccc(C(=O)c2cc(C)c(OC)c(C)c2)c(OC)c1N(C(=O)C(Cl)Cl)C(=O)C(Cl)Cl` the growth (T-47D breast) was 52.4%, the growth (BT-549 breast) was 5.7% (active) and the growth (MDA-MB-435 melanoma) was -37.5% (active). The growth (SW-620 colon) was 19%, the growth (MCF7 breast) was 13.4% and the growth (HCT-116 colon) was 4.88% (active). For the same compound, the growth (HCC-2998 colon) was 14.7% and the growth (KM12 colon) was 5.55% (active).
With `Fc1ccc(C2CC(c3cccc(Nc4ccncc4)c3)=NN2c2cc(Cl)cc(Cl)c2)cc1` (configuration not stated) the growth (T-47D breast) was 74.6%, the growth (BT-549 breast) was 104% and the growth (MDA-MB-435 melanoma) was -22.5% (active). For the same compound, the growth (SW-620 colon) was -85.2% (active), the growth (MCF7 breast) was -25.6% (active) and the growth (HCT-116 colon) was 98.8%. For the same compound, the growth (HCC-2998 colon) was 19.1% and the growth (KM12 colon) was -35.7% (active).
`C=C(C)[C@@H]1CC[C@]2(C(=O)N3CCN(C)CC3)CC[C@]3(C)[C@H](CC[C@@H]4[C@@]5(C)CCC(=O)C(C)(C)[C@@H]5CC[C@]43C)[C@@H]12` showed a growth (T-47D breast) of 65.3%, a growth (BT-549 breast) of 96.8% and a growth (MDA-MB-435 melanoma) of 92%. The growth (SW-620 colon) was 73.5%, the growth (MCF7 breast) was 59.2% and the growth (HCT-116 colon) was 31.2%. The growth (HCC-2998 colon) was 82.1% and the growth (KM12 colon) was 80.6%.
With `COc1ccc(/C=C/C(=O)c2ccc(OC)c(OC)c2)cc1O` the growth (T-47D breast) was 75.7%, the growth (BT-549 breast) was 85.2% and the growth (MDA-MB-435 melanoma) was 75%. For the same compound, the growth (SW-620 colon) was 17.1%, the growth (MCF7 breast) was 51.6% and the growth (HCT-116 colon) was 20.3%. For the same compound, the growth (HCC-2998 colon) was 102% and the growth (KM12 colon) was 70.6%.
Compound `CC1(C)NCCC[C@]2(C)[C@H]3CC=C4[C@@H]5C[C@@](C)(CO)CC[C@]5(C)CC[C@@]4(C)[C@]3(C)CC[C@@H]12` has a growth (T-47D breast) of 57.7%, a growth (BT-549 breast) of 78.5% and a growth (MDA-MB-435 melanoma) of 51.5%. The growth (SW-620 colon) was 74.1%, the growth (MCF7 breast) was 40.7% and the growth (HCT-116 colon) was 21%. For the same compound, the growth (HCC-2998 colon) was 60.5% and the growth (KM12 colon) was 52.8%.
For `CCSc1ccc2c(c1)N(CCCN1CCN(C)CC1)c1ccccc1S2`, the growth (T-47D breast) was 47%, the growth (BT-549 breast) was 73.2% and the growth (MDA-MB-435 melanoma) was -15.1% (active). The growth (SW-620 colon) was 45.5%, the growth (MCF7 breast) was 20.5% and the growth (HCT-116 colon) was 21.9%. The growth (HCC-2998 colon) was 13.4% and the growth (KM12 colon) was 4.74% (active).
`N#CSCC1CC(O)(c2ccccc2)C(c2ccccc2)C(c2ccc(F)cc2)O1` (configuration not stated) was tested, and the growth (T-47D breast) was 9.18% (active), the growth (BT-549 breast) was 5.69% (active) and the growth (MDA-MB-435 melanoma) was -0.166% (active). For the same compound, the growth (SW-620 colon) was -1.6% (active), the growth (MCF7 breast) was 5.64% (active) and the growth (HCT-116 colon) was -63.9% (active). For the same compound, the growth (HCC-2998 colon) was 74.8% and the growth (KM12 colon) was 4.67% (active).
